Shown are actives, neighbours in structure and some others; about 4.6% of the full set was active somewhere.
tim23-1 inh = growth inhibitors of tim23-1 mutant yeast; AID 463212; S. cerevisiae tim23-1 growth, BacTiter-Glo luminescence, 24 h; inhibition, % at 20 µM; 330,000 tested, 1.3% active;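 active = growth inhibition of the mutant yeast at or above 50%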;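 note: temperature-sensitive mutant grown at 25 °C; plate controls were DMSO-treated mutant yeast for no effect and medium wells lacking yeast for full effect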
tim10-1 inh = inhibits growth of tim10-1 mutant yeast; 330,000 tested, 2.2% active; inhibition, % at 20 µM; S. cerevisiae tim10-1 ts strain growth, BacTiter-Glo, 24 h; AID 463190;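 active = inhibition of at least 40%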;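 note: mutant grown at 25 °C; 0% = DMSO wells with yeast and 100% = wells holding no yeast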
PfHsp90 set2 = inhibits growth of yeast expressing Plasmodium falciparum Hsp90; inhibition, % at 9.4 µM; 310,000 tested, 0.32% active; S. cerevisiae expressing PfHsp90, BacTiter-Glo ATP, 48 h; yeast lacking PDR1 and PDR3 efflux regulators;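 active = every replicate shows inhibition above about 80%, whatever the replicate mean, limit read from the data; inconclusive = mean inhibition reaches the set limit but some replicate falls short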;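 note: 0% = DMSO neutral controls and 100% = 20 µM radicicol positive controls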
NLRP3 yeast inh = NALP3 inhibition in yeast. Yeast reconstituted NLRP3/ASC/caspase-1, beta-gal luminescence, 24 h. 330,000 tested, 0.39% active. inhibition, % at 10 µM. AID 2825;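 active = inhibition of 50% or more; inactive = inhibition below 50%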;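 note: plate controls were induced DMSO wells for no effect and uninduced yeast grown without galactose for full effect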
TIM10 inh = inhibits growth of TIM10 yeast strain. S. cerevisiae TIM10 strain growth, BacTiter-Glo luminescence, 24 h. inhibition, % at 10 µM. 330,000 tested, 1.4% active. AID 463195;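 active = inhibition of 40% or more at the single tested concentration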;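 note: wild-type TIM10 isogenic control strain grown at permissive 25 °C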
SKKanGAS inh = SKKanGAS growth inhibition | S. pyogenes SKKanGAS, kanamycin growth, BacTiter-Glo, 6 h | inhibition, % at 7.5 µM | 300,000 tested, 1.3% active | AID 1662;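 active = mean replicate score, as percent of positive control median, at least 50; inconclusive = mean below 50 but one replicate at or above 50; inactive = mean and every replicate below 50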;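 note: strain carries kanamycin resistance gene driven by streptokinase promoter and grows in 40 µg/ml kanamycin; loss of luminescence reflects streptokinase promoter inhibition or plain growth inhibition; 0% = median of DMSO wells and 100% = positive control at its reference dose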
tim10-1 conf = tim10-1 yeast growth inhibition, confirmed | S. cerevisiae tim10-1 ts strain growth, BacTiter-Glo, 24 h | shares compounds with tim10-1 inh | 7,400 tested, 56% active | inhibition, % at 20 µM;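 active = inhibition of yeast growth at or above a set limit in either of two repeat tests at 20 µM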;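 note: tim10-1 mutant grown at permissive 25 °C to find synthetic lethal compounds; 0% = DMSO yeast wells and 100% = medium wells without yeast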
* = called active by the depositor; ? = inconclusive; / = no result shown.

SMILES	tim23-1 inh	tim10-1 inh	PfHsp90 set2	NLRP3 yeast inh	TIM10 inh	SKKanGAS inh	tim10-1 conf
CC(C)[N+]1=C2C=CC=CC=C2SC12C([N+](=O)[O-])=CC(=[N+]([O-])[O-])C=C2[N+](=O)[O-] (configuration not stated)	14	-9	-9	21	-12	-1	/
COc1cccc(NC(=O)CN2C(=O)NC3(CCc4ccccc43)C2=O)c1 (configuration not stated)	-9	-6	16	2	5	/	/
O=C(NC(=S)N1CCCc2ccccc21)c1ccco1	7	11	-9	22	21	-3	/
CC1CCN(c2c([N+](=O)[O-])nn(-c3ccc4c(c3)OCCO4)[n+]2[O-])CC1	38	44*	/	23	22	2	29
COc1cc2c(cc1OC)C(COc1ccc(C(C)C)cc1)NCC2 (configuration not stated)	38	48*	-11	27	36	-8	21
O=C(NN1CCOCC1)c1ccc(Br)cc1	10	42*	16	18	8	-3	-6
CCCOc1ncnc2c1[nH]c1ccc(C)cc12	20	-55	/	39	14	2	/
Cc1cc(C)c2c(NC(=S)NC(=O)c3ccccc3)nn(C)c2n1	28	50*	-12	15	4	-1	21
NC(=O)c1ncn([C@@H]2O[C@H](CNCc3cccn3-c3ccncc3)[C@@H](O)[C@H]2O)n1	/	/	12	/	/	/	/
COc1ccc(NC(=S)Nc2cc(C)[nH]n2)cc1Cl	-12	16	13	6	-3	-12	/
CCOc1ccccc1NC(=O)COC(=O)c1c[nH]c2ccccc12	-14	-11	-9	-2	-11	/	/
Cc1ccc(C)c(N2CCN(C(=O)c3ccc4c(c3)c(C)c(C)n4C)CC2)c1	36	43*	14	8	27	24	18
CC(c1ccco1)N(C(=O)c1ccccc1NS(=O)(=O)c1cccc([N+](=O)[O-])c1)c1ccccn1 (configuration not stated)	32	42*	1	2	40	4	34*
O=c1[nH]c(/C=C/c2ccccc2Cl)nc2ccccc12	15	24	1	22	24	1	/
COC(=O)C(NC(=O)CCc1c(C)nc2c(c(C)nn2-c2ccccc2)c1C)C(C)C (configuration not stated)	16	27	4	0	-2	-7	/
CCNC(=S)N/N=C/c1ccc(OCCOc2ccccc2C)cc1	-26	8	4	7	5	0	/
COc1cc(/C=C/C(=O)OCC(=O)Nc2ccc([N+](=O)[O-])cc2)ccc1O	-8	-9	-36	-3	-4	5	/
Cc1sc2nc(SCc3nc4ccccc4[nH]3)n(Cc3ccco3)c(=O)c2c1C	46	52*	6	-8	29	24	35*
Cc1cccc(NC(=O)CN2CCN(C(=O)c3cccc(-n4cnnn4)c3)CC2)c1C	-5	-8	5	12	-6	/	/
COc1ccc(CC(=O)Nc2nc(-c3cc(OC)ccc3OC)cs2)cc1	42	43*	28	20	10	3	35*
O=C1OC(c2ccco2)=N/C1=C\c1ccc(-c2cccc(C(F)(F)F)c2)o1	29	46*	-1	10	27	0	23
Cc1cc(OC(F)F)ccc1NC(=S)NCCc1ccccc1	33	48*	0	33	28	-10	16
O=c1oc2ccccc2cc1NCc1ccccc1O	38	41*	-49	-8	11	1	7
CCOC(=O)C(=O)NC1CC=CCC1c1ccc2c(c1)OCO2 (configuration not stated)	/	/	-15	/	/	/	/
CCn1c(-c2cc(-c3ccc(C)c(C)c3)nc3ccccc23)n[nH]c1=S	41	47*	/	47	35	12	34*
SMILES	tim23-1 inh	tim10-1 inh	PfHsp90 set2	NLRP3 yeast inh	TIM10 inh	SKKanGAS inh	tim10-1 conf
Cc1cc(NC(=O)c2noc3c2CCCC3)nn1Cc1ccc(Cl)cc1	27	45*	6	16	17	4	22
Cc1ccc(C(=O)Nc2nnc(-c3ccc(C(C)(C)C)cc3)s2)cc1	11	7	-3	1	-1	19	/
CC1CCc2c(sc3ncnc(NCCCOC(C)C)c23)C1 (configuration not stated)	43	40	6	19	13	1	10
CCc1nc2cc(Cl)c(Cl)cc2[nH]1	27	41*	5	29	32	-6	37*
CC1Cc2ccccc2N1C(=S)NC(=O)c1ccco1 (configuration not stated)	13	40*	3	-5	34	-7	36*
O=C(CN(C1CCCCC1)S(=O)(=O)c1ccc(F)cc1)NCCCO	22	3	-21	10	10	-7	/
CC1CC(C)CN(C(=O)C(NS(=O)(=O)c2ccc(Br)s2)c2ccccc2)C1 (configuration not stated)	45	39	-20	-12	34	32	/
NC(=O)Nc1ccc(C(=O)OCC(=O)N2CCCC2=O)cc1	1	-1	-20	5	26	/	/
O=S(=O)(c1ccc(F)cc1)c1snnc1-c1ccccc1	/	/	20	/	/	6	/
Nc1c(N(Cc2ccco2)C(=O)COc2ccccc2)c(=O)[nH]c(=O)n1Cc1ccccc1	12	3	8	1	9	/	/
COc1cccc(-c2nc(-c3ccc4c(c3)NC(=O)CO4)cs2)c1	16	18	-19	18	20	13	/
COC(=O)c1cc(S(=O)(=O)N2CCN(c3cccc(C)c3C)CC2)c[nH]1	26	51*	26	-9	31	-5	30*
Cc1ccccc1OCC(=O)Nc1ccc(S(=O)(=O)N2CCCC2)cc1	23	49*	/	5	25	6	37*
COc1ccc2cc(CCNC(=O)c3c(-c4ccccc4Cl)noc3C)c(=O)[nH]c2c1	12	41*	12	14	8	-2	11
O=C(Nc1ccccn1)c1c(O)c2cccc3c2n(c1=O)CCC3	-6	-15	7	19	24	23	/
Cc1ccc(C(C)C)c(OCC(=O)Nn2c(C)nc3ccccc3c2=O)c1	49	47*	-55	8	23	-7	28
COc1ccccc1-c1c(C)nn2c(N3CCOCC3)cc(C)nc12	14	27	7	-1	20	-2	/
Cc1ccsc1C1NC(=O)c2c(sc3c2CCCC3)N1 (configuration not stated)	48	48*	-1	-8	38	11	35*
